PubChem BioAssay AID2685 (National Center for Advancing Translational Sciences (NCATS), 2010)
Among all 320,000 compounds or so, about 2,100 (0.66%) were called active. Not shown: some 53% with an inconclusive outcome. Calls follow the shape of the dose curve; as a rule, active = well fitted inhibition curve with a large enough effect in the signal ratio, with a control signal flat (not every such curve was filed as active); inconclusive = small, poorly fitted or top-dose-only effect, or effect the other way, or a change in a side signal; inactive = flat fitted curve, though single readings scatter; the % refers to the signal ratio. Many of the other results were omitted from the sample, so actives are more common in it than they were.

test: qHTS Assay for Lipid Storage Modulators in Drosophila S3 Cells; conditions: BODIPY lipid droplet fluorescence, 18-24 h, cells fed with added oleic acid; cell number change: measured here: cell count max response; series mostly up to 46.1 µM; lipid storage change, negative = inhibition: at the top concentration;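 as to cell number change: cells counted by Cell Tracker Red CMTPX staining in the red channel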; as to lipid storage change, negative = inhibition: % is scaled to controls: 0 for no effect and ±100 for the full control effect
Procedure, shortened: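 Laser-scanning cytometry quantifies lipid droplet accumulation (500–530 nm total intensity; droplet/cell object ratio) in oleic acid-fed (400 uM added) Drosophila S3 cells treated with a concentration series. 20 uM Triacsin C defined 100% inhibition.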
Potency is read from the fitted curve at half-maximal effect.

For CCOc1ccc(NC(=O)Nc2ccc(NC(C)=O)cc2)cc1, which “lipid storage change, negative = inhibition” value is on record?
The value was 3.13% (inactive).

And the cell number change?
The cell number change was 11%.

With COc1cc2c(cc1OC)n(CC(=O)NC1CCCCCC1)n1c(C)cc(=O)nc21 as the compound, how does the Potency read?
Its Potency is 8.2 µM (active).

And the cell number change?
Its cell number change is -21.9%.

Which results are given for CCS(=O)(=O)N1CCCC(C(=O)NCCc2ccccc2)C1 (centres undefined)?
Potency: 25.9 µM (active); cell number change: -14.3%

Which “lipid storage change, negative = inhibition” value does the source give for O=C(CSc1nc2ccccc2c(=O)[nH]1)Nc1ccc(S(=O)(=O)N2CCCC2)cc1 here?
The value was 27.6% (inactive).

What about the cell number change of the same compound?
The cell number change was -0.593%.

Which “outcome” value does the source give for CCC(=O)N1CCN(c2ccc(Cl)cc2NC(=O)Cc2ccccc2)CC1 here?
The value was “inactive”.

And the cell number change?
Its cell number change is 12.9%.

For Cc1cccc(NS(=O)(=O)c2ccc(C(=O)N3CCC3)cc2)c1C, which “lipid storage change, negative = inhibition” value is on record?
The value was 21.3% (inactive).

And the cell number change?
Its cell number change is 19.3%.

Which results are given for CCN1C(=O)[C@@H]2[C@@H](c3ccc(-c4ccc5c(c4)OCO5)c(OC)c3)N3CCC[C@@]3(C(=O)OC)[C@@H]2C1=O?
lipid storage change, negative = inhibition: 5.27% (inactive); cell number change: -1.65%

Which “lipid storage change, negative = inhibition” value does the source give for O=[N+]([O-])c1cccc(S(=O)(=O)N/N=C/c2ccc(O)cc2)c1 here?
The value was -15% (inactive).

For CCCN(CCC(=O)Nc1ccccc1F)CC1CC1, which “outcome” value is on record?
Its value is “inactive”.

And the cell number change?
The cell number change was 22.5%.

What does the source list for O=C(NC1CCN(C(=O)NCc2ccccc2)CC1)c1cccc(F)c1?
Potency: 29.1 µM (active); cell number change: 11.7%

Which results are given for COc1ccc(C2CC(c3ccc(OC)cc3OC(C)=O)=NN2C(=O)c2ccccc2)cc1 (centres undefined)?
lipid storage change, negative = inhibition: -12.8% (inactive); cell number change: -16.6%

What does the source list for COc1cc2ccccc2cc1C(=O)NC(=S)Nc1ccc(C(=O)O)cc1?
Potency: 18.4 µM (active); cell number change: -28.9%

For Cc1c(N)cc(N)cc1C(=O)O, which “lipid storage change, negative = inhibition” value is on record?
Its value is -21.6% (inactive).

Which “outcome” value does the source give for CCOc1cc(N2CCOCC2)c(OCC)cc1NC(=O)CSc1n[nH]c(N)n1 here?
The value was “inactive”.

What about the cell number change of the same compound?
Its cell number change is 21.7%.

With Cc1ccc(S(=O)(=O)CCC(=O)OCC(=O)N2CCc3ccccc32)cc1 as the compound, how does the “lipid storage change, negative = inhibition” value read?
Its value is -12.7% (inactive).

And the cell number change?
Its cell number change is -18.3%.

Which “outcome” value does the source give for Cn1cc(C(=O)N/N=C/c2c(O)ccc3ccccc23)ccc1=O here?
The value was “inactive”.

And the cell number change?
The cell number change was -26.3%.

Which “outcome” value does the source give for Cc1ccc(S(=O)(=O)NC(C)c2ccccc2)cc1[N+](=O)[O-] (centres undefined) here?
Its value is “inactive”.

And the cell number change?
Its cell number change is -16.5%.

What does the source list for C/C(Cn1nnc([N+](=O)[O-])n1)=N\NC(=O)c1ccc(C)cc1?
outcome: inactive; cell number change: 24.7%

With Cc1ccc(CSc2nsc(C)c2C#N)cc1 as the compound, how does the “lipid storage change, negative = inhibition” value read?
The value was 16.1% (inactive).

What about the cell number change of the same compound?
Its cell number change is 8.89%.

For CCCN1CCc2c(sc(NC(=O)c3ccc(S(=O)(=O)N(C)c4ccccc4)cc3)c2C(=O)NC)C1, which Potency is on record?
Its Potency is 4.11 µM (active).

And the cell number change?
The cell number change was -17.2%.

What does the source list for COc1ccc(CCNC(=O)c2cc3c(=O)n4ccccc4nc3n(Cc3ccco3)c2=N)cc1OC?
outcome: inactive; cell number change: -20.4%

With O=C(NCC1CCCCC1)c1ccccc1[N+](=O)[O-] as the compound, how does the “lipid storage change, negative = inhibition” value read?
Its value is -19.7% (inactive).

What about the cell number change of the same compound?
The cell number change was 5.77%.

Which Potency does the source give for Cc1cc(C(=O)N2CCCC(C(=O)c3ccc4ccccc4c3)C2)n(C)n1 (centres undefined) here?
The Potency was 25.9 µM (active).

What about the cell number change of the same compound?
Its cell number change is -14.9%.

Which “lipid storage change, negative = inhibition” value does the source give for COc1ccc(/C=C2\Cc3ccccc3C2=O)cc1OC here?
Its value is 0.0747% (inactive).

What about the cell number change of the same compound?
The cell number change was -17.4%.

With O=C(COc1ccc(S(=O)(=O)Nc2ccccc2)cc1)NCc1cccnc1 as the compound, how does the “lipid storage change, negative = inhibition” value read?
Its value is -1.07% (inactive).

And the cell number change?
The cell number change was -1.79%.

What does the source list for O=c1nc(-c2ccccc2)cc(C(F)(F)F)[nH]1?
lipid storage change, negative = inhibition: -9.25% (inactive); cell number change: -9.42%

Which results are given for Cc1nn(-c2ccccc2)c(Cl)c1/C=C1/C(=N)N2N=C(C(C)C)SC2=NC1=O?
lipid storage change, negative = inhibition: -3.97% (inactive); cell number change: 10.8%

With O=c1[nH]c(C2CCCN(S(=O)(=O)c3ccccc3)C2)nc2c1nnn2Cc1cccc(Cl)c1 (centres undefined) as the compound, how does the Potency read?
The Potency was 2.59 µM (active).

What about the cell number change of the same compound?
Its cell number change is 7.14%.

Which “lipid storage change, negative = inhibition” value does the source give for CCN(CC(=O)Nc1ccc(OC)cc1)C(=O)CCc1nc2ccccc2c(=O)[nH]1 here?
Its value is 1.47% (inactive).

And the cell number change?
The cell number change was -4.18%.

With Brc1ccccc1OCCNCc1ccccc1 as the compound, how does the “lipid storage change, negative = inhibition” value read?
The value was 7.29% (inactive).

What about the cell number change of the same compound?
The cell number change was 17.2%.

With COc1ccccc1CNC(=O)CN(C)S(=O)(=O)c1ccc2c(c1)c(=O)n(C)c(=O)n2C as the compound, how does the Potency read?
Its Potency is 9.2 µM (active).

With O=C(CC(=O)Nc1ccccn1)Nc1ccccn1 as the compound, how does the “outcome” value read?
Its value is “inactive”.

And the cell number change?
Its cell number change is 4.61%.

With O=C(N/C(=C\c1ccccc1)C(=O)N1CCOCC1)c1ccco1 as the compound, how does the “outcome” value read?
The value was “inactive”.

What about the cell number change of the same compound?
Its cell number change is 1.67%.

Which “lipid storage change, negative = inhibition” value does the source give for O=C(c1ccccc1Cl)N1CCC(c2nc3c(nnn3Cc3ccco3)c(=O)[nH]2)CC1 here?
Its value is -9.79% (inactive).

And the cell number change?
Its cell number change is -9.84%.

With COc1ccc(CNS(=O)(=O)c2c(C(=O)N3CCCCC3)c(C)n(C)c2C)cc1 as the compound, how does the “outcome” value read?
The value was “inactive”.

What about the cell number change of the same compound?
The cell number change was -6.92%.

For O=c1[nH]c2ccccc2n2c(-c3ccncc3)nnc12, which “lipid storage change, negative = inhibition” value is on record?
The value was -8.9% (inactive).

And the cell number change?
The cell number change was -11.8%.

Which results are given for O=C(O)c1ccc(N2C(=O)CC(N3CCN(c4cccc(Cl)c4)CC3)C2=O)cc1 (centres undefined)?
lipid storage change, negative = inhibition: 9.41% (inactive); cell number change: -9.85%

For CC1NC(=O)c2ccccc2-n2c1nc1cc(F)ccc1c2=O (centres undefined), which “lipid storage change, negative = inhibition” value is on record?
Its value is -24.4% (inactive).

What about the cell number change of the same compound?
The cell number change was 0.361%.

With COc1ccc(NC(=O)CCNS(=O)(=O)c2cc(Br)cnc2N)c(OC)c1 as the compound, how does the “lipid storage change, negative = inhibition” value read?
Its value is -15% (inactive).

For COc1ccccc1NC(=O)C(C)NS(=O)(=O)c1ccc(F)cc1 (centres undefined), which “lipid storage change, negative = inhibition” value is on record?
The value was 2.58% (inactive).

What about the cell number change of the same compound?
Its cell number change is 6.54%.

What does the source list for N/C(=N\S(=O)(=O)c1cccs1)c1ccccc1?
outcome: inactive; cell number change: 3.91%

What does the source list for CNNC(=O)C(C)NC(=O)c1ccc(Br)cc1 (centres undefined)?
lipid storage change, negative = inhibition: 11.6% (inactive); cell number change: 10.8%

With CC1CCCC(C)N1C(=O)Cn1cc(C#N)c2ccccc21 (centres undefined) as the compound, how does the “lipid storage change, negative = inhibition” value read?
The value was 19.1% (inactive).

And the cell number change?
Its cell number change is 9.53%.

For Cc1nc(NCC2CCCO2)c2nnn(Cc3c(F)cccc3Cl)c2n1 (centres undefined), which “outcome” value is on record?
The value was “inactive”.

And the cell number change?
Its cell number change is -5.53%.
